Data from PubChem BioAssay (NCATS).
Records with an inconclusive call do not appear. Active and inactive are the calls of the source. Unless noted, calls follow the shape of the dose curve; as a rule, active = well fitted curve in the direction sought with a large enough effect; inconclusive = small, poorly fitted or top-dose-only effect, or another doubt; inactive = no such curve, though single readings can be large; an effect the other way counts as inactive or inconclusive.

Legend:
[1] = qHTS assay to identify small molecule inhibitors of chordoma cells - UCH-1 (AID 1259355); also: nearly all actives have a fitted effect of over 55% in size; also: potency is read from the fitted curve at half-maximal effect; series mostly up to about 46 µM
Outline: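 Cells (800/well) were seeded and left overnight at 37 C, 5% CO2, then treated with drugs at 15 concentrations plus a combination mix of auranofin, camptothecin, doxorubicin, rubitecan and topotecan. Viability after 48hr was read by CellTiter-Glo luminescence.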

[2] = qHTS assay to identify small molecule inhibitors of chordoma cells - UCH-2 (AID 1259356); also: series mostly up to about 46 µM
[3] = P-glycoprotein substrates identified in KB-8-5-11 adenocarcinoma cell line, qHTS therapeutic library screen (AID 1346987); also: nearly all actives have a fitted effect of over 65% in size; also: potency is read from the fitted curve at half-maximal effect
Outline: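 Steps: plate 500 KB-8-5-11 cells/well in DMEM + 10% FCS (colchicine removed); pin compounds in dose-response; incubate 72 h, 37 degree C, 5% CO2; add CellTiter-Glo, 5 min; read luminescence.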

[4] = NS1 protein of Zika virus - qHTS assay to identify small molecule inhibitors in human HEK 293 cells (AID 1347053); also: series mostly up to about 46 µM; nearly all actives have a fitted effect of over 55% in size
Outline: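 HEK 293 cells, seeded 20 h at 37 C, were pretreated with compound 1 h, then infected with ZIKV MR766 (MOI = 0.5) for 24 h. NS1 was read by TR-FRET with two anti-NS1 antibodies, normalized to uninfected and infected wells.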

[5] = qHTS of pediatric cancer cell lines to identify multiple opportunities for drug repurposing: Primary screen for TC32 cells (AID 1347089); also: nearly all actives have a fitted effect of over 60% in size
Outline: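 qHTS, TC32, 48 h drug treatment, CellTiter-Glo luminescence as a proxy for metabolically active cells; primary top concentration 46 µM (MIPE 11-pt, NPC 8-pt); confirmatory 11-pt.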

[6] = qHTS of pediatric cancer cell lines to identify multiple opportunities for drug repurposing: Primary screen for DAOY cells (AID 1347090); also: series mostly up to about 46 µM; nearly all actives have a fitted effect of over 55% in size
Outline: (§1)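 Viability measured as metabolically active cells via CellTiter-Glo luminescence following 48 hours of compound exposure, 11-point dilutions in confirmatory testing. 500-1,000 cells/well plated 5 hours before dosing; controls were DMSO and 2.3 µM bortezomib.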

[7] = qHTS of pediatric cancer cell lines to identify multiple opportunities for drug repurposing: Primary screen for SJ-GBM2 cells (AID 1347091); also: potency is read from the fitted curve at half-maximal effect
Outline: as §1

[8] = qHTS of pediatric cancer cell lines to identify multiple opportunities for drug repurposing: Primary screen for A673 cells (AID 1347092); also: nearly all actives have a fitted effect of over 45% in size; also: potency is read from the fitted curve at half-maximal effect
Outline: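 Luminescence from CellTiter-Glo, taken after 15 min at room temperature, served as the proxy for metabolically active cells following 48 h treatment. Both potency and efficacy were taken from curves fitted to the titration data.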

[9] = qHTS of pediatric cancer cell lines to identify multiple opportunities for drug repurposing: Primary screen for SK-N-MC cells (AID 1347093); also: potency is read from the fitted curve at half-maximal effect
Outline: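 Metabolically active cells were quantified by ATP-dependent luminescence (CellTiter-Glo, 15 min at room temperature) following 48 h treatment. Cells had been plated at 500-1,000 per well and settled for 5 h beforehand.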

[10] = qHTS of pediatric cancer cell lines to identify multiple opportunities for drug repurposing: Primary screen for BT-37 cells (AID 1347094); also: potency is read from the fitted curve at half-maximal effect
Outline: (§2)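 Readout: CellTiter-Glo luminescence, 48 h treatment. Controls DMSO (neutral) and bortezomib 2.3 µM final (positive). Potency and efficacy taken from primary-screen concentration-response curves.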

[11] = qHTS of pediatric cancer cell lines to identify multiple opportunities for drug repurposing: Primary screen for NB-EBc1 cells (AID 1347095)
Outline: as §2

[12] = Natriuretic polypeptide receptor (hNpr1) antagonism - Pilot counterscreen GloSensor control cell line (AID 1347045; calls by dose curve; also: series mostly up to about 38 µM)
Outline: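 Luminescence was read before and 20 min after adding 50 uM SNP, which stimulates soluble guanylyl cyclase. The HEK293 cells expressing the GloSensor cGMP sensor had been preloaded with 2% reagent for 2 h and treated with compound.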

[13] = target: Atrial natriuretic peptide receptor 1 (Homo sapiens) (UniProt P16066); experiment: Natriuretic polypeptide receptor (hNpr1) antagonism - Pilot screen (AID 1347049; calls by dose curve;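 also: agonist-evoked cGMP luminescence read 20 min after hNppA addition; series mostly up to about 58 µM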)
Outline: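 HEK293 cells expressing hNpr1 and GloSensor cGMP luciferase, 1500/well, loaded with 2% GloSensor reagent 2 h, compound 30 min at room temperature; luminescence read before and 20 min after 0.1 nM hNppA stimulation.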

[14] = target: Atrial natriuretic peptide receptor 2 (Homo sapiens) (UniProt P20594); experiment: Natriuretic polypeptide receptor (hNpr2) antagonism - Pilot subtype selectivity assay (AID 1347050; calls by dose curve)
Outline: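 HEK293 cells expressing hNpr2 and a GloSensor cGMP luciferase sensor, 1500/well, preloaded 2 h with 2% GloSensor reagent, compound 30 min, then 1 nM hNppC for 20 min. Antagonism from luminescence after versus baseline pre-read; LOPAC in 1:5 titrations.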

[15] = target: T1, Tyrosine-protein phosphatase non-receptor type substrate 1 (Homo sapiens) + Leukocyte surface antigen CD47 (Homo sapiens) (UniProt P78324+Q08722); experiment: CD47-SIRPalpha protein protein interaction - LANCE assay qHTS validation (AID 1347057; active = well fitted curve in the direction sought with a large enough effect in the signal ratio, with a control signal flat, not every such curve was filed as active; the % refers to the signal ratio; also: series mostly up to about 38 µM)
Outline: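 First, His-tagged CD47 and Eu-labelled anti-His antibody met the compound for 30 min; next, site-specifically biotinylated SIRPalpha was added for 30 min; finally streptavidin-APC was added before reading the TR-FRET ratio.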

[16] = target: T1, Tyrosine-protein phosphatase non-receptor type substrate 1 (Homo sapiens) + Leukocyte surface antigen CD47 (Homo sapiens); experiment: CD47-SIRPalpha protein protein interaction - HTRF assay qHTS validation (AID 1347058; active = well fitted curve in the direction sought with a large enough effect in the signal ratio, not every such curve was filed as active; the % refers to the signal ratio;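 also: recombinant soluble extracellular CD47 with His tag and biotinylated SIRPalpha domains; series mostly up to about 38 µM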)
Outline: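 TR-FRET read (Ch1/Ch2 ratio) of soluble extracellular CD47 and Avi-biotinylated SIRPalpha domains in PBS pH 7.4 with 0.05% IGEPAL; 7-point compound titration. Sequential 30 min room-temperature steps; non-biotinylated SIRPalpha as control inhibitor.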

[17] = target: T1, Tyrosine-protein phosphatase non-receptor type substrate 1 (Homo sapiens) + Leukocyte surface antigen CD47 (Homo sapiens); experiment: CD47-SIRPalpha protein protein interaction - Alpha assay qHTS validation (AID 1347059);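 also: bead proximity luminescence from CD47 binding SIRPalpha after compound preincubation with SIRPalpha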
Outline: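 Biotinylated Avi-tagged SIRPalpha (25 nM) preincubated 30 min with compound, then His-tagged CD47 (12.5 nM) added 30 min; AlphaScreen with Ni-NTA acceptor and streptavidin donor beads. PBS pH 7.4, 0.05% IGEPAL, room temperature; 7-point titrations.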

[18] = target: Parathyroid hormone/parathyroid hormone-related peptide receptor (Homo sapiens) (UniProt Q03431); experiment: qHTS for PTHR1 Agonists: Optimization Screen against the NCGC LOPAC library (AID 1347079);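 also: GloSensor cAMP luminescence in HEK-293 GP2 cells expressing human PTHR1 with IBMX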
Outline: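 Agonist readout: GloSensor cAMP luminescence, read after 15 min at room temperature. HEK-293-derived GP2 line carries PTHR1; compounds tested as a titration for 1 hr at 37C in presence of IBMX. M-PTH (1-15) served as control.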

Measured: Potency

T1 sequence (P78324 whole entry, looked up): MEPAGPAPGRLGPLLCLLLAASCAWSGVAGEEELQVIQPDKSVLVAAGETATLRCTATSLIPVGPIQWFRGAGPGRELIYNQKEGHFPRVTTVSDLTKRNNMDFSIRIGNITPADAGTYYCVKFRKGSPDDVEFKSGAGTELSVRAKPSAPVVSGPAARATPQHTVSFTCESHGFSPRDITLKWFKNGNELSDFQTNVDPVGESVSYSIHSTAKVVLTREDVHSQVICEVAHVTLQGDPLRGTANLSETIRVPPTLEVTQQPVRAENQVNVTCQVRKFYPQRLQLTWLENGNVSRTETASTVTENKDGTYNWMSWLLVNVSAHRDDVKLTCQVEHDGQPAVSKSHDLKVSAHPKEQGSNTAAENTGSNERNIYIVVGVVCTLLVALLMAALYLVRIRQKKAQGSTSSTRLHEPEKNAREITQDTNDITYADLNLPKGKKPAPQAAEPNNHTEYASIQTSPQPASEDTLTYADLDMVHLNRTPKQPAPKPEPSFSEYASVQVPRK
T1 sequence (Q08722 whole entry, looked up): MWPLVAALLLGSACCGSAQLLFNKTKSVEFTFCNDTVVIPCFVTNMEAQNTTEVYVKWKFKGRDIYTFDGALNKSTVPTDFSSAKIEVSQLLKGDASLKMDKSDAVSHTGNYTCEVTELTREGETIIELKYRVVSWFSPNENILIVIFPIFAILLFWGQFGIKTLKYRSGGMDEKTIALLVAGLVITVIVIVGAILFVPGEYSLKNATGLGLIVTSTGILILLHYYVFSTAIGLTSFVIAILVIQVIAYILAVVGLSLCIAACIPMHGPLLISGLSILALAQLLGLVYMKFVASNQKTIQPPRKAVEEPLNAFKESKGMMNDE
Sequence of Atrial natriuretic peptide receptor 1 (Homo sapiens) (P16066 whole entry, looked up): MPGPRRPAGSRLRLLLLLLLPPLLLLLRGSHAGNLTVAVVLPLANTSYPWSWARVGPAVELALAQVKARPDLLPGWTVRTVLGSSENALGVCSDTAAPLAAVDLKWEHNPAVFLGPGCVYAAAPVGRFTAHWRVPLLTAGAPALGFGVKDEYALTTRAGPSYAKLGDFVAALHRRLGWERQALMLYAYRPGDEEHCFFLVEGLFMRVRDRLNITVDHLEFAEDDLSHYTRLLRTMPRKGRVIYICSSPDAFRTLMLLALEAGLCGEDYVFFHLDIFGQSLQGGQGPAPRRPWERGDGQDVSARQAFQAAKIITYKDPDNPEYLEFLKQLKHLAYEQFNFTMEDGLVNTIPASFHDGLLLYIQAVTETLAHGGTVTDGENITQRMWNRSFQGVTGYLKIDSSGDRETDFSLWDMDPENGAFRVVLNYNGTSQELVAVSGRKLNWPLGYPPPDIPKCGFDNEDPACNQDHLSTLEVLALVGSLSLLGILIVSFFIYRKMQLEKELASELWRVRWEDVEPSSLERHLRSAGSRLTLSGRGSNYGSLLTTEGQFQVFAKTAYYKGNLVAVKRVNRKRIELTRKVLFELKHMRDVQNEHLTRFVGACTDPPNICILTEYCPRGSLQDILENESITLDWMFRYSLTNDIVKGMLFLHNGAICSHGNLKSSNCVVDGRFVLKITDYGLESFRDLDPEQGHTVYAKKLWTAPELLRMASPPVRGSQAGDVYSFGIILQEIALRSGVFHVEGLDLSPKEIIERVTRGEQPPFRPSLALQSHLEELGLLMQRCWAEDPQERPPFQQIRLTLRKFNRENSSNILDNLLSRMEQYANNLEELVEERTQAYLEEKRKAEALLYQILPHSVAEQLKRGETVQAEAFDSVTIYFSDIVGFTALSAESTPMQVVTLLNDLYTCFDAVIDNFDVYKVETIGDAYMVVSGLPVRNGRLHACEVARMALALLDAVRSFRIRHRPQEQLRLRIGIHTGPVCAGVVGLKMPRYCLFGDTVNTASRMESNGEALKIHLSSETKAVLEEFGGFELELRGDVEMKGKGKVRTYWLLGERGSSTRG
Sequence of Atrial natriuretic peptide receptor 2 (Homo sapiens) (P20594 whole entry, looked up): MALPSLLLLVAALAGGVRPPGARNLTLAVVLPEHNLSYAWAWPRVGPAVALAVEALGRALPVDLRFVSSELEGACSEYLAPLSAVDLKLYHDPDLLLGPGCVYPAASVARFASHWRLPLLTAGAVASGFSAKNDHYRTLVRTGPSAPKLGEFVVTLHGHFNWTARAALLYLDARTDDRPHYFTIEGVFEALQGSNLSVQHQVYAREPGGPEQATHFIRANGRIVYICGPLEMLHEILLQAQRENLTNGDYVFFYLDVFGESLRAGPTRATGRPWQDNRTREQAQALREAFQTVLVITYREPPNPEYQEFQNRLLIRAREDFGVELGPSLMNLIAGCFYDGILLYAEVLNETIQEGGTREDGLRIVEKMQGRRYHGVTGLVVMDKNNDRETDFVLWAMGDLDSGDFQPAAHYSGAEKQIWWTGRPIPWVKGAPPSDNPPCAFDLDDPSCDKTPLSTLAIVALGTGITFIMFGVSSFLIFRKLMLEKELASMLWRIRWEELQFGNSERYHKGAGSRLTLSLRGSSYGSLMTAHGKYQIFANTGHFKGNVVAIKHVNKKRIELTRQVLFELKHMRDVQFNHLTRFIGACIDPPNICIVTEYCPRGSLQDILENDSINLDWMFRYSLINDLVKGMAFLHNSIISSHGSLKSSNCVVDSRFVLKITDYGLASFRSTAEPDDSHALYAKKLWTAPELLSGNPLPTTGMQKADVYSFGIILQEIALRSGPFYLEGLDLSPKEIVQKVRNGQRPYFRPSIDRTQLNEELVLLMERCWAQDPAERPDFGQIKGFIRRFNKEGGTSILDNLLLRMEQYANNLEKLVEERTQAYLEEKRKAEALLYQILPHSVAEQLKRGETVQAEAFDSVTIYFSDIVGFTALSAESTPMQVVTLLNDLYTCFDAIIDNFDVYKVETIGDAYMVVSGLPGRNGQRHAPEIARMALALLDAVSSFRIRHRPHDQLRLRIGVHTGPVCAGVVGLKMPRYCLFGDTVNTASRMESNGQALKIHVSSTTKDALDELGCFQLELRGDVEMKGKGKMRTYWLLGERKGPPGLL
Sequence of Parathyroid hormone/parathyroid hormone-related peptide receptor (Homo sapiens) (Q03431 whole entry, looked up): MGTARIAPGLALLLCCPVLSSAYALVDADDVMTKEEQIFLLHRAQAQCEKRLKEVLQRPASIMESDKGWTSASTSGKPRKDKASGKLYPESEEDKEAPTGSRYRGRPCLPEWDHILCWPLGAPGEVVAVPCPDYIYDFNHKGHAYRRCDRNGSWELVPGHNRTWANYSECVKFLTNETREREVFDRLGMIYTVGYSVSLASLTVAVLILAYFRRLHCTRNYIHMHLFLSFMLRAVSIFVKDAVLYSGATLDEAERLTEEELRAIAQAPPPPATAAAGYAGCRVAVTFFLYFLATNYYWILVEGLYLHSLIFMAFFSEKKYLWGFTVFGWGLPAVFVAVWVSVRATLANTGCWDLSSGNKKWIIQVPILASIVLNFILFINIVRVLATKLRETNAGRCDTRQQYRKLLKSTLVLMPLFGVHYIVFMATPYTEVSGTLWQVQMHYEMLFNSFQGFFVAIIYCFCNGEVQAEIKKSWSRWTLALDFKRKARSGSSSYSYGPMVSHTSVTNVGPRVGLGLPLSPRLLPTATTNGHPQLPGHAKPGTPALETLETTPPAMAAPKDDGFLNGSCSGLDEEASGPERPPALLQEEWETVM

O=C(O)C1(C(=O)O)CCC1.[NH2-].[NH2-].[Pt+2]
not listed: [12] | [13] | [14] | [15] | [16] | [17] | [18]
inactive: all other assays above

COc1cc(C(=O)N2CCCCCCC2)cc(OC)c1OC
not listed: [12] | [13] | [14] | [15] | [16] | [17] | [18]
inactive: all other assays above

CCN(CC)CCNC(=O)c1cc(Br)c(N)cc1OC
not listed: [12] | [13] | [14] | [15] | [16] | [17] | [18]
inactive: all other assays above

CO[C@]12C[C@@H](COC(=O)c3cncc(Br)c3)CN(C)[C@@H]1Cc1cn(C)c3cccc2c13
inactive: [1] | [2] | [4] | [5] | [6] | [7] | [8] | [9] | [10] | [11]

CN(C)CCOC(c1ccc(Cl)cc1)c1ccccn1 (stereo not given)
inactive: [1] | [2] | [4] | [5] | [6] | [7] | [9] | [10] | [11]

CCCN(CCC)S(=O)(=O)c1ccc(C(=O)O)cc1
not listed: [12] | [13] | [14] | [15] | [16] | [17] | [18]
inactive: all other assays above

COc1ccc(/C=N/NC(=O)c2ccncc2)cc1OC
inactive: [1] | [2] | [4] | [5] | [6] | [7] | [8] | [9] | [10] | [11]

CN=C(N)NCCC[C@H](N)C(=O)O
inactive: [2] | [3] | [12] | [13] | [14] | [4] | [15] | [16] | [17] | [18]

NCCNc1cccc2ccccc12
inactive: [2] | [4] | [5] | [6] | [7] | [8] | [9] | [10] | [11]

CC(C)=CCOc1ccc(/C=C/C(=O)c2ccc(OCC=C(C)C)cc2OCC(=O)O)cc1
active: [9] 21.1 µM
inactive: [1] | [2] | [4] | [5] | [10]

O=C(CCN1CCN2CCCC2C1)N1c2ccccc2Sc2ccc(Cl)cc21 (stereo not given)
inactive: [1] | [2] | [3] | [4] | [6] | [7] | [8] | [9] | [10] | [11]

CN1CCC[C@@H]1CCO[C@](C)(c1ccccc1)c1ccc(Cl)cc1
inactive: [2] | [3] | [4] | [5]
active: [7] 21.1 µM | [9] 29.9 µM

O=C(c1ccc(F)cc1)C1CCN(CCn2c(=S)[nH]c3ccccc3c2=O)CC1
inactive: [1] | [2] | [3] | [4] | [5] | [6] | [9] | [11]
active: [8] 16.8 µM

Cc1cc(CC(=O)O)c(C)n1-c1ccc(Cl)cc1
inactive: [1] | [2] | [3] | [4] | [5] | [6] | [7] | [8] | [10] | [11]

CCCCCCCCNC(C)C(O)c1ccc(SC(C)C)cc1 (stereo not given)
active: [1] 35.5 µM | [3] 11.6 µM | [9] 16.8 µM | [10] 27.6 µM
inactive: [2] | [5]

CCCCCCCC/C=C\CCCCCCCCN
inactive: [2] | [3] | [4] | [5] | [6] | [7] | [8] | [9] | [10] | [11]

Cc1cccc(C)c1NC(=O)CN1CCCC1
not listed: [12] | [13] | [14] | [15] | [16] | [17] | [18]
inactive: all other assays above

CC(=O)O[C@]1(C(C)=O)CC[C@H]2[C@@H]3C=C(Cl)C4=CC(=O)CC[C@]4(C)[C@H]3CC[C@@]21C
inactive: [1] | [2] | [4] | [6] | [7] | [8] | [11]

Cc1ccc(-c2ncc(Cl)cc2-c2ccc(S(C)(=O)=O)cc2)cn1
inactive: [1] | [2] | [4] | [5] | [6] | [7] | [8] | [9] | [10] | [11]

CCC(CC)(CC(=O)Nc1cccc(/C=C/c2nc(C3CCC3)cs2)c1)C(=O)O
inactive: [1] | [2] | [4] | [5] | [6] | [7] | [8] | [10] | [11]

COP(=O)(OC)OC(c1ccc(Cl)cc1)P(=O)(OC)OC (stereo not given)
not listed: [12] | [13] | [14] | [15] | [16] | [17] | [18]
inactive: all other assays above

CN1CCN(C2=Nc3cc(F)ccc3Cc3ccccc32)CC1
inactive: [1] | [2] | [4] | [5] | [6] | [7] | [8] | [11]

C/C=C/c1ccc(O)c(OC)c1
inactive: [1] | [2] | [4] | [5] | [6] | [7] | [8] | [9] | [10] | [11]
